Laboratory results published in PubChem BioAssay AID372 (MTDP, 2006).
In all, about 100,000 compounds went through this assay and about 770 (0.77%) were called active. The sample as a whole holds a higher share of actives than the screen did. Values without a mark were called inactive. Cut-off read from the data, not from the text of the source: active = inhibition above about 50%; inactive = the rest.

biological target: Gag-Pol polyprotein (Human immunodeficiency virus type 1 group M subtype B (isolate HXB2)) (UniProt P04585); assay: RNase H inhibition, HIV 1 Gag Pol polyprotein, FRET biochemical assay, screening (AID 372); settings: HIV-1 RT RNase H, FRET RNA/DNA substrate fluorescence; at 10 µM; hits give high values

SMILES	inhibition
O=C(NCc1ccco1)c1ccc(Cl)cc1	0%
CC1=C(C(=O)Nc2ccc(Br)cc2)C(c2ccccc2)NC(=O)N1 (configuration not stated)	18%
CC(C(=O)O)n1c(O)c(/C=C2/C=Nc3ccccc32)sc1=S (configuration not stated)	4%
CC1CCN(C2(O)C(=O)Nc3ccc(Br)cc32)CC1 (configuration not stated)	14%
CCOC(=O)C1=C(C)N=c2s/c(=C\c3ccc(-c4cccc([N+](=O)[O-])c4)o3)c(=O)n2C1c1ccc(C)cc1 (configuration not stated)	19%
Cc1ccc(-n2c(C)cc(/C=C3/SC(=S)NC3=O)c2C)cc1	5%
Cc1cc(C)cc(OCC(=O)Nc2cc(-c3nc4cc(C)cc(C)c4o3)ccc2C)c1	14%
COc1cccc(OCCn2cc(C=C3C(=O)NC(=S)NC3=O)c3ccccc32)c1	57% (active)
O=C(CC1SC(=Nc2ccccc2)N(c2ccccc2)C1=O)Nc1ccc(F)cc1 (configuration not stated)	14%
O=C(NC(=S)Nc1cccc(C(F)(F)F)c1)c1ccc(-c2ccc(Cl)cc2)o1	10%
O=C(NC(=S)Nc1cc([N+](=O)[O-])ccc1Cl)c1cccc(Cl)c1	45%
Cc1cc(/C=C2/SC(=S)NC2=O)c(C)n1-c1cccc(Cl)c1	8%
Cc1cc2ncn(S(=O)(=O)c3ccc(Cl)c([N+](=O)[O-])c3)c2cc1C	23%
O=Cc1ccc(-c2ccc(OC(F)(F)F)cc2)o1	7%
O=C1C2C3C=CC(C3)C2C(=O)N1c1cccc2cccnc12 (configuration not stated)	5%
O=C(Nc1ccc(Cl)cc1)Nc1ccc(-c2ccc(NC(=O)Nc3ccc(Cl)cc3)cc2)cc1	57% (active)
O=C(NCc1ccccn1)C(=O)Nc1ccc(F)cc1	12%
COc1cc(-c2nc3sc4c(c3c(=O)[nH]2)CCCC4)ccc1OCC(=O)O	5%
O=C1N=c2ccc(Br)cc2=C1c1sc(=S)n(-c2ccc(Cl)cc2)c1O	51% (active)
O=C1NC(=Nc2cccc(O)c2)S/C1=C/C(Cl)=C/c1ccc([N+](=O)[O-])cc1	51% (active)
NC1=NC(=O)/C(=C/c2ccc(OC(=O)c3ccc(Cl)c(Cl)c3)cc2)S1	18%

SMILES	inhibition
O=C(Nc1ccc2c(c1)C(=O)c1ccccc1C2=O)c1cccc(Cl)c1	60% (active)
CCc1ccc(-c2nc(-c3ccccn3)no2)cc1	15%
CC(=O)c1ccc(C)cc1OC(=O)c1ccc(Cl)cc1	21%
COC(=O)c1ccccc1NS(=O)(=O)c1ccccc1	57% (active)
O=C(Nc1ccccc1I)c1ccc(C(=O)Nc2ccccc2I)cc1	0%
Cc1c(NC(=O)c2cc(Cl)ccc2Cl)cccc1-c1nc2ccccc2s1	9%
Cc1cc(/C=C2/SC(=S)NC2=O)c(C)n1-c1ccc(Cl)cc1	2%
COC(=O)C1=C(C)N(C)C(=O)NC1c1ccccc1I (configuration not stated)	5%
Cc1cccc(CSCc2nnc(NC(=O)Nc3ccc(Cl)cc3Cl)s2)c1	53% (active)
Oc1cccc(/C=N/Nc2nc(-c3ccc(Br)cc3)cs2)c1	16%
COc1ccc(-n2c(O)c(C=Nc3ccc(Cl)cc3)c3ccccc3c2=O)cc1	11%
COC(=O)c1c(C)oc2ccc(OS(C)(=O)=O)cc12	0%
CCOC(=O)/C=C/COc1ccc2oc(-c3ccccc3)c(C(=O)OCC)c2c1	10%
CC(C)(C)NC(=O)C(=O)N/N=C/c1cccc2ccccc12	10%
Cc1sc(NC(=O)c2cc(Cl)ccc2Cl)c(C#N)c1C	4%
O=C(COc1cccc(Cl)c1)N=Nc1c(O)[nH]c(=O)[nH]c1=O	10%
COc1cc(/C=C(\C#N)c2nc3ccccc3s2)cc(OC)c1O	54% (active)
COc1ccc(-c2nc3cc(NC(=O)c4ccc(F)cc4)ccc3o2)cc1Cl	13%
CCc1c(C#N)c(N)nc(SCC(=O)c2ccc(C)cc2)c1C#N	13%
CC(=O)N1CCN(C2=NC(=O)/C(=C/c3ccc(O)cc3)S2)CC1	10%
O=C1/C(=C\c2ccc(O)c(O)c2)SC(=S)N1c1cccc2ccccc12	72% (active)

SMILES	inhibition
CCC(=O)Nc1ccc(NC(=S)NC(=O)c2ccco2)cc1	0%
CC(=O)Nc1ccc(S(=O)(=O)Oc2cccc(/C=C3\SC(=S)NC3=O)c2)cc1	8%
N#CC1=C(N)OC2=C(C(=O)CC(c3ccccc3)C2)C1c1coc2ccccc2c1=O (configuration not stated)	4%
O=C(/C=C\Nc1ccccn1)c1ccc(Cl)cc1	9%
COc1ccc(Br)cc1/C=C/C(=O)Nc1ccc(O)c(-c2nc3ccccc3o2)c1	14%
NN1CCN(Cc2cccc3ccccc23)CC1	7%
COc1ccc(NC(=O)CSc2nc3ccc(N4C(=O)c5ccccc5C4=O)cc3s2)cc1	56% (active)
CC(c1ccccc1)c1nnc(NC(=O)Nc2ccc(Cl)cc2Cl)s1 (configuration not stated)	36%
CCOC(=O)C1CCCN(C(=O)N2CCOCC2)C1 (configuration not stated)	12%
CCOC(=O)c1sc(N/N=C/c2ccccc2O)nc1C	58% (active)
CCN1C(=O)/C(=C2\SC(=S)N(c3ccc(Br)cc3)C2=O)c2ccccc21	57% (active)
O=C(/C=C\c1ccccc1)Nc1cccc(-c2nc3ccccc3[nH]2)c1	21%
COc1ccccc1/C=C\C=N\n1c(-c2ccc(Cl)cc2Cl)n[nH]c1=S	34%
Cc1ccc(NS(=O)(=O)c2cc(Cl)ccc2Cl)c(Br)c1	51% (active)
Cc1ccccc1OCC(=O)Nc1cccc(-c2nc3cc(Cl)ccc3o2)c1C	15%
O=C(Nc1nccs1)c1sc2ccccc2c1Cl	7%
Cc1ccc(N2C(=O)NC(=O)/C(=C\c3cccc(C(F)(F)F)c3)C2=O)cc1C	5%
Cc1cccc(-c2nc3cc(NC(=O)Cc4ccccc4)ccc3o2)c1	12%
Cc1ccccc1Cn1cc(C=C2C(=O)NC(=O)NC2=O)c2ccccc21	43%
COC(=O)c1sc(NC(=O)C2CC3CCC2C3)c(C(N)=O)c1C (configuration not stated)	11%
Cc1ccc2c(c1)C1C=CCC1C(C(=O)O)N2 (configuration not stated)	27%

SMILES	inhibition
COc1ccc(CC(=O)N/N=C/c2ccc(I)o2)cc1	0%
CC1=NN(c2ccccc2)C(=O)/C1=C\c1ccc(-c2cc([N+](=O)[O-])ccc2O)o1	30%
CC(=O)c1cccc(N/C=C\C(=O)c2ccc(Cl)c(Cl)c2)c1	10%
O=C(NN1C(=O)/C(=C/c2ccc(O)c(O)c2)SC1=S)c1ccccc1Br	50% (active)
COC(=O)C1=C(C)N(c2ccccc2F)C(=O)/C1=C\c1ccccc1F	5%
Cc1ccc(/C(O)=C/c2nc3ccc([N+](=O)[O-])cc3oc2=O)o1	10%
O=C1/C(=C/c2ccc(-c3ccc(Cl)cc3C(=O)O)o2)Sc2ccccc21	21%
Cc1ccc(/C(O)=C2/C(=O)C(=O)N(c3ccccc3)C2c2ccc([N+](=O)[O-])cc2)cc1 (configuration not stated)	0%
O=C(/C=C/c1ccc(-c2ccccc2[N+](=O)[O-])o1)Nc1ccc(-c2nc3ncccc3o2)cc1	16%
Cc1ccc(C(=O)NC(=S)Nc2ccc(Cl)cc2)cc1C	3%
Cc1ccc(-c2nc3cc(Cl)ccc3o2)cc1NC(=O)Cc1ccccc1	55% (active)
CC(=O)OCCN1C(=O)c2ccc(Oc3cccc(Oc4ccc5c(c4)C(=O)N(CCOC(C)=O)C5=O)c3)cc2C1=O	10%
CC(=O)c1cccc(NC(=O)c2ccc(-c3ccccc3[N+](=O)[O-])o2)c1	13%
Cc1ccccc1N1C(=O)/C(=C/c2ccc(I)o2)C(=O)NC1=S	18%
Cc1cc(C)c2oc(-c3ccc(NC(=O)/C=C/c4cccc([N+](=O)[O-])c4)cc3)nc2c1	16%
CC(=O)c1c(C)nc(-c2ccc(Cl)cc2)nc1NC(=O)c1ccccc1	59% (active)
Cc1ccc(S(=O)(=O)Oc2cccc(/C=C3\SC(N)=NC3=O)c2)cc1	15%
O=C(CCc1ccccc1)Nc1cc(C(=O)O)cc(C(=O)O)c1	36%
COc1ccc(Cl)cc1NC(=O)c1cc(-c2ccccc2)nc2ccccc12	0%
